Experimental data as given in PubChem BioAssay AID493188 (National Center for Advancing Translational Sciences (NCATS), 2011).
Records with an inconclusive call do not appear. The source made the active and inactive calls. Calls follow the shape of the dose curve; as a rule, active = well fitted inhibition curve with a large enough effect; inconclusive = small, poorly fitted or top-dose-only effect; inactive = flat fitted curve, though single readings scatter.

What follows are molecules tested against Galactokinase (Homo sapiens) (UniProt P51570) (assay: Confirmation Assay for Inhibitors of Human Galactokinase (GALK): SAR round 2). Conditions: Recombinant GALK, Kinase-Glo ATP depletion luminescence; series mostly up to 57.5 µM.
Text: NIH Molecular Libraries Probe Production Centers Network [MLPCN] NIH Chemical Genomics Center [NCGC] MLPCN Grant: R03 MH085689-01 Assay Submitter (PI): Kent Lai (University of Utah School of Medicine, 50 N Mario Capecchi Drive, Salt Lake City, UT 84132) NCGC Assay Overview Inherited deficiency of galactose-1-phosphate uridyltransferase (GALT) can result in a potentially lethal disorder called Classic Galactosemia (OMIM 230400). Several lines of evidence indicate that an elevated level of galactose-1-phosphate (gal-1-p), the product of galactokinase (GALK), is a major, if not sole, pathogenic mechanism in patients with classic galactosemia. Therefore, finding inhibitors of GALK is a potential novel therapy for this inherent metabolic disease and is the long term goal of this project. Active compounds observed in the qHTS GALK assay (AID: 1868) were cherry picked and re-screened for validation. GALK (provided by Kent Lai) was assayed using ATP and D-(+)-Galactose (Sigma-Aldrich cat# G0750) as substrates. Promega Kinase-Glo Plus (cat# V3774) technology was used to detect the residual ATP following kinetic reaction. Briefly, the Kinase-Glo Plus contains Ultra-Glo [1] luciferase and D-luciferin which generates a bioluminescence signal from the remaining ATP. Kinase reactions with and without GALK were used as negative and positive controls together with Protein Tyrosine Phosphatase CD45 inhibitor (EMD Bioscience cat# 540215) which is shown to inhibit GALK activity.
NCGC Assay Protocol Summary: Three uL/well of ATP-buffer solution (35 uM ATP, 20mM HEPES pH8.0, 5 mM MgCl2, 60 mM NaCl, 1 mM DTT, 0.01% BSA final concentration) was dispensed into 1536-well, assay plates (Greiner, solid white medium-binding plates) with Aurora Discovery BioRAPTR Flying Reagent Dispenser (FRD; Beckton-Dickenson). Compound and control solution (23 nL) was transferred to the assay plate using the Kalypsys 1536-pin tool apparatus. One uL/well GALK-galactose solution (5 nM GALK, 100 uM galactose, 20 mM HEPES pH8.0, 5 mM MgCl2, 60 mM NaCl, 1 mM DTT, 0.01% BSA final concentration) was then added using the FRD yielding a total kinase reaction volume of 4 uL/ well. After 1 hour of room temperature incubation, 4 uL Kinase-Glo Plus reagent was added for a final assay volume of 8 uL/well. Luminescence was detected with the ViewLux plate reader (Perkin Elmer, Waltham, MA) after 2 min incubation using a 1 sec exposure time and 2x binning.

Sequence of Galactokinase (Homo sapiens) (P51570 whole entry, looked up): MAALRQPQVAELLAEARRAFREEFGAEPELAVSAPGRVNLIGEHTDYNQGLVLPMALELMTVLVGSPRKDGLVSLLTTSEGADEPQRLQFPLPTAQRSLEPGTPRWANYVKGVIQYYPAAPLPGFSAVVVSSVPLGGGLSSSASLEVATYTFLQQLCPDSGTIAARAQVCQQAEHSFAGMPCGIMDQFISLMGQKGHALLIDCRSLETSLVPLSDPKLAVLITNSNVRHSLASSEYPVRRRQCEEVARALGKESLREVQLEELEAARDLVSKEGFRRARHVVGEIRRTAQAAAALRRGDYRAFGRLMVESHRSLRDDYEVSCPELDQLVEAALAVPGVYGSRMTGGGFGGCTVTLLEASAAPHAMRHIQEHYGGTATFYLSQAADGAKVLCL

| SMILES | Potency |
| --- | --- |
| O=C1CCCC2=C1C(c1ccccc1C(F)(F)F)N=C(Nc1nc3ccccc3o1)N2 (configuration not stated) | 12.2 µM (active) |
| O=C1CCCC2=C1[C@@]1(CCC(c3ccccc3)C1)N=C(Nc1nc3ccccc3o1)N2 (some centres not stated) | inactive |
| Cc1ccc(N(CC(=O)Nc2ccc(OC(F)(F)F)cc2)S(=O)(=O)c2c(C)noc2C)cc1 | inactive |
| CC(C)(C)C(=O)Nc1ccc2c(c1)C(=O)C(=O)c1ccccc1-2 | 2.59 µM (active) |
| Cc1nc(Nc2nc3ccccc3o2)nc2c1CCCC2 | inactive |
| CC(C)c1nc(Nc2nc3ccccc3o2)nc2c1CCCC2 | inactive |
| O=C1CCCC2=C1C(c1cccc(Oc3ccccc3)c1)N=C(Nc1nc3ccccc3o1)N2 (configuration not stated) | inactive |
| COc1cccc(C2N=C(Nc3nc4ccccc4o3)NC3=C2C(=O)CCC3)c1 (configuration not stated) | 18.8 µM (active) |
| Cc1ccc(C2N=C(Nc3nc4ccccc4o3)NC3=C2C(=O)CCC3)s1 (configuration not stated) | 61.1 µM (active) |
| O=C1CCCC2=C1C(c1ccccc1Cl)N=C(Nc1nc3ccccc3o1)N2 (configuration not stated) | 2.66 µM (active) |
| O=C1CCCC2=C1C(c1ccccc1)N=C(Nc1nc3ccccc3o1)N2 (configuration not stated) | 34.3 µM (active) |
| O=C1CCCC2=C1C(c1ccncc1Cl)N=C(Nc1nc3ccccc3o1)N2 (configuration not stated) | 15.3 µM (active) |
